Experimental data reported in PubChem BioAssay AID1508633 (National Center for Advancing Translational Sciences (NCATS), 2021).
Results filed as inconclusive are left out. The source made the active and inactive calls. The call rests on the fitted dose curve; in most records, active means well fitted inhibition curve with a large enough effect; inconclusive means small, poorly fitted or top-dose-only effect; inactive means no such curve, though single readings can be large or run the other way.

System: zebrafish ABCB5 (Abcb5) multidrug transporter
Assay: qHTS for characterization and localization of zebrafish homologs of the human ABCB1 multidrug transporter: ABCB5 transfected cells
Details: CellTiter-Glo luminescence viability, 72 h
Description: The zebrafish has emerged as a potential model to study the blood-brain barrier (BBB) given its similarities with mammalian systems. However, little information has been available with regard to homologous ATP-binding cassette transporters expressed at the zebrafish BBB. Two transporters that are highly expressed at the human BBB are P-glycoprotein (P-gp, encoded by the ABCB1 gene) and ABCG2 (encoded by the ABCG2 gene). In this study, we focus on characterization of P-gp homologs in the zebrafish, which has two genes that are homologous to human ABCB1 - abcb4 and abcb5. We generated stably-transfected cell lines to determine their substrate specificities. […] Zebrafish abcb4 also colocalized with claudin 5 expression in brain endothelial cells.
A high-throughput screen was performed as previously described on empty vector transfected cells, P-gp-overexpressing MDR-19 cells and cells transfected with full-length zebrafish abcb4 (ZF Abcb4) or abcb5 (ZF Abcb5). Briefly, cells were plated into 1536-well plates at a density of 500 cells/well in 5 uL media. […] CellTiter-Glo reagent (Promega) was dispensed into the wells, incubated for 5 min and luminescence was read on a ViewLux instrument (Perkin-Elmer). […]

Row | Structure (SMILES) | Potency
1 | C=CCON=C(C[C@H]1O[C@@H]2O[C@]3(C)CC[C@@H]4[C@H](C)CC[C@@H]([C@H]1C)[C@@]24OO3)[C@H]1O[C@@H]2O[C@]3(C)CC[C@H]4[C@H](C)CC[C@@H]([C@@H]1C)[C@@]24OO3 | 526 nM (active)
2 | C[C@@H]1[C@@H](CC(C[C@H]2O[C@@H]3O[C@]4(C)CC[C@@H]5[C@H](C)CC[C@@H]([C@H]2C)[C@@]35OO4)C[S+](=O)([O-])c2ccc(COC(=O)N(C)C)cc2)O[C@@H]2O[C@]3(C)CC[C@H]4[C@H](C)CC[C@@H]1[C@@]24OO3 (some centres not stated) | 590 nM (active)
